Consider 5 molecules from PubChem BioAssay.

The target of one experiment is Albumin (Bos taurus) (UniProt P02769). The experiment is described as follows: compounds binding labelled BSA control protein – biochemical, small-molecule microarray, Alexa647 label, 635/667 nm fluorescence, artefact control for SMM control protein annotation, profiling panel (AID 1118).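 Also: score merges 667 nm emission intensity and signal-to-noise per printed compound spot.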 To be noted: BSA-A647 binding, fluorescence 635 nm, higher = more signal.
Experiment [1] in a line: probe aXIP binding to arrayed compounds – biochemical, NeuroSMM set, 635/667 nm fluorescence, primary screen (AID 1119).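 Also: probe is the protein aXip251-270 applied at 1 µg/mL to compound-printed slides; binding of probe to printed compounds measured as 667 nm fluorescence plus signal to noise.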 To be noted: small-molecule microarray, higher = more signal, called active from +8 up or from −8 down.
Experiment [2] in a line: probe aNOTCH3 binding on compound microarray – biochemical, small-molecule microarray, 635/667 nm fluorescence, primary screen (AID 1120).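 Also: probe is a biotin-tagged antibody raised against NOTCH3 rather than NOTCH3 protein; score merges spot fluorescence near 667 nm with spot signal to noise.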 The note with it: higher = more signal.
The nature of experiment [3]: probe aNOTCH2 binding on compound microarray – biochemical, small-molecule microarray, 635/667 nm fluorescence, primary screen (AID 1121).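 Also: score merges feature fluorescence read at 667 nm with its signal to noise.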 To be noted: higher = more signal.
The target of experiment [4] is Carbonic anhydrase 2 (Homo sapiens) (UniProt P00918). In words: compounds binding carbonic anhydrase 2 – biochemical, small-molecule microarray, Alexa647-labelled CAII, profiling panel (AID 1122). The note with it: CAII-A647 binding fluorescence, higher = more signal.
Experiment [5] in a line: COS7 lysate on small-molecule microarray, probe aHis, 635 nm (AID 1123).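 Also: z-score combines 667nm fluorescence intensity with signal-to-noise per printed compound spot.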 The note with it: COS7 cell lysate, fluorescence, higher = more signal.
Experiment [6] in a line: probe aLAP1 signal on lysate-treated microarray – cell lysate, small-molecule microarray, COS7 lysate, primary screen (AID 1124).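 Also: lysate comes from COS7 cells expressing LAP1 and is applied at 0.3 µg/mL; score merges spot fluorescence near 667 nm with signal-to-noise over triplicate slides.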 The note with it: probe aLAP1, fluorescence, higher = more signal.
The subject of another experiment is Sam68 (KHDRBS1). In words: compounds binding KHDRBS1 protein – biochemical, small-molecule microarray, 635 nm fluorescence, primary screen (AID 1125).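 Also: score merges 667 nm channel intensity with signal to noise over triplicate slides.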 The note with it: higher = more signal.
The subject of experiment [7] is Chordin-like protein 2 (CHRDL2). The experiment is described as follows: compounds binding chordin-like 2 – biochemical, small-molecule microarray, 635 nm fluorescence, primary screen (AID 1126).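 Also: printed compound slides probed with Chrdl2 protein at 4 µg/mL for 1 h at 4 C; score merges 667 nm emission intensity with signal to noise over three replicate slides.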 The note with it: fluorescence 635 nm, higher = more signal.
Experiment [8] has as its target Concanavalin-A (Canavalia ensiformis) (UniProt P02866). In words: compounds binding concanavalin A lectin – biochemical, small-molecule microarray, Alexa647 label, 635 nm, artefact control for SMM control protein annotation, primary screen (AID 1127).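 Also: z combines 667 nm emission intensity with signal-to-noise across three replicate slides.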 The note with it: ConA-A647 binding fluorescence, higher = more signal.
A short description of experiment [9]: compounds binding Alexa647 anti-His antibody – biochemical, small-molecule microarray, 635 nm fluorescence, artefact control for SMM control protein annotation, primary screen (AID 1128).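 Also: score merges feature fluorescence with signal-to-noise for each printed compound spot.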 To be noted: higher = more signal.
For experiment [10], the system named is Human papillomavirus type 1a E7 protein (residues 1-88). In words: HPV1a E7 small-molecule binders, primary screen, biochemical, small-molecule microarray, residues 1-88, 635 nm (AID 1129). The note with it: small-molecule microarray binding, fluorescence 635 nm; higher = more signal.
Experiment [11] concerns the target Focal adhesion kinase 1 (Homo sapiens) (UniProt Q05397). In words: PTK2 protein binding on printed compound slides – biochemical, small-molecule microarray, 635/667 nm fluorescence, BSA, DTT, primary screen (AID 1130).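 Also: composite of spot emission at 667 nm and signal to noise over triplicate slides.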 To be noted: 635 nm fluorescence, higher = more signal.
The test system of experiment [12] is Fibrinogen (Alexa647-labelled). In words: Alexa647-fibrinogen binding to printed small molecules – biochemical, small-molecule microarray, 635/667 nm fluorescence, artefact control for SMM control-protein annotation, profiling panel (AID 1131).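 Also: z-score merges 667 nm fluorescence with per-spot signal-to-noise over triplicate slides.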 To be noted: fibrinogen-A647 binding fluorescence, higher = more signal.
Experiment [13] has as its target Follistatin (Homo sapiens) (UniProt P19883). The experiment is described as follows: FST protein binding to printed compounds – biochemical, small-molecule microarray, 635/667 nm fluorescence, primary screen (AID 1132). To be noted: 635 nm fluorescence, higher = more signal.
In experiment [14] the target is Fibroblast growth factor 2 (Homo sapiens) (UniProt P09038). The experiment is described as follows: basic fibroblast growth factor binding to printed compounds – biochemical, small-molecule microarray, 635/667 nm fluorescence, primary screen (AID 1133). To be noted: FGF2, fluorescence 635/667, higher = more signal.
Experiment [15] in a line: JC-1 mitochondrial potential readout, lung cancer cells – cell-based, A549, JC-1 fluorescence, basal, 24 h, 100 nL, profiling panel (AID 1138).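 Also: A549 lung adenocarcinoma cells under basal conditions with no added stimulus; test concentration not given here.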 To be noted: higher = more signal.
In a further experiment the test system is Lefty1. The experiment is described as follows: Lefty1 protein binding to printed compounds – biochemical, small-molecule microarray, 635/667 nm fluorescence, primary screen (AID 1139). The note with it: fluorescence 635/667, higher = more signal.
Experiment [16] deals with wheat germ agglutinin (Triticum aestivum), Alexa647-labelled. The experiment is described as follows: Alexa647-WGA lectin binding to printed small molecules – biochemical, small-molecule microarray, 635/667 nm fluorescence, artefact control for SMM control-protein annotation, profiling panel (AID 1140).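 Also: score merges 667 nm feature emission with signal to noise over triplicate slides.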 To be noted: WGA-A647 binding, 635 nm fluorescence, higher = more signal.

Experiment [17] deals with Luciferin 4-monooxygenase (Photinus pyralis) (UniProt P08659). In words: inhibition of purified Photinus pyralis luciferase – biochemical, luminescence, purified enzyme, 2006 set, primary screen (AID 1141).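 Also: cell-free assay with purified firefly luciferase at 100 ng per well in PBS; test concentration not given here.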 To be noted: purified firefly luciferase, SteadyGlo luminescence, 30 min; higher = more signal, called active from +8 up or from −8 down.

Activity calls are given as the source filed them.

Sequence of Luciferin 4-monooxygenase (Photinus pyralis) (P08659 whole entry, looked up): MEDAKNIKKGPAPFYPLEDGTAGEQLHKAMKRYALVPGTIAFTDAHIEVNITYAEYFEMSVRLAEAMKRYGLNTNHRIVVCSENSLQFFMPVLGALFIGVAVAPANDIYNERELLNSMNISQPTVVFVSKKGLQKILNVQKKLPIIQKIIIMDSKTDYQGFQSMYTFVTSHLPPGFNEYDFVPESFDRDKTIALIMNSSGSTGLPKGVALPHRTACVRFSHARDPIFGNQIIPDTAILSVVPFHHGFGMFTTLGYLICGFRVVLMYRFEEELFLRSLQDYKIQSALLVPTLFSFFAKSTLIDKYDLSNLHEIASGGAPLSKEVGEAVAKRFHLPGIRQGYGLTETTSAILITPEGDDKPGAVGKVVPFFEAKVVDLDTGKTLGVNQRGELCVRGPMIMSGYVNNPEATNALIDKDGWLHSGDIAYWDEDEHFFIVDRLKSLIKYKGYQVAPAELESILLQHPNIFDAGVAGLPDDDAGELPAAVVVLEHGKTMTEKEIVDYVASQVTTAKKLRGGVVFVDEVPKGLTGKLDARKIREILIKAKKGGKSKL
Sequence of Albumin (Bos taurus) (P02769 whole entry, looked up): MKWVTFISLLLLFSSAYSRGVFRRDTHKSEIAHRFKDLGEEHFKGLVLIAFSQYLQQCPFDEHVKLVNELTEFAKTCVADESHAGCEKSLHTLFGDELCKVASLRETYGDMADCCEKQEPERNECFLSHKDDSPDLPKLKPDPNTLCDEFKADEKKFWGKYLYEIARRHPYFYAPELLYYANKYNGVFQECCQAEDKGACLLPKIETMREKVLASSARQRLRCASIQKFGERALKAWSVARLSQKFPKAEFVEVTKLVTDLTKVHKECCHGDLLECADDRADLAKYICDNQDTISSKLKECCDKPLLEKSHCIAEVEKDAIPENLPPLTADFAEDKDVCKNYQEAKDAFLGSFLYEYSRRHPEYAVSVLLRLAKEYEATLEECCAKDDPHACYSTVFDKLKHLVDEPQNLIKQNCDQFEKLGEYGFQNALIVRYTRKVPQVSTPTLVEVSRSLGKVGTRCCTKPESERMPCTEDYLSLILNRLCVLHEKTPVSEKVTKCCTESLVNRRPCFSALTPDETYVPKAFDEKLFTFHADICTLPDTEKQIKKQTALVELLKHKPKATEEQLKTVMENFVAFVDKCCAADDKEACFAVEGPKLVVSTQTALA
Sequence of Follistatin (Homo sapiens) (P19883 whole entry, looked up): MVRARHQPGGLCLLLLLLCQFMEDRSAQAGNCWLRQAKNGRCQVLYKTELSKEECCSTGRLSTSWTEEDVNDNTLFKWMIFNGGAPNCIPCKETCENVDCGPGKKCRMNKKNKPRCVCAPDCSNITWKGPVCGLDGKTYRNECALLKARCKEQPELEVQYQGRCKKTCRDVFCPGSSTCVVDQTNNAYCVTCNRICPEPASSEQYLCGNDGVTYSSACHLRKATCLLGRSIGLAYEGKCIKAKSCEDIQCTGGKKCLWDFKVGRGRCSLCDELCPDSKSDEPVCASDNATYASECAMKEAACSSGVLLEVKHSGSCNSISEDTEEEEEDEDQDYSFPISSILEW
Sequence of Fibroblast growth factor 2 (Homo sapiens) (P09038 whole entry, looked up): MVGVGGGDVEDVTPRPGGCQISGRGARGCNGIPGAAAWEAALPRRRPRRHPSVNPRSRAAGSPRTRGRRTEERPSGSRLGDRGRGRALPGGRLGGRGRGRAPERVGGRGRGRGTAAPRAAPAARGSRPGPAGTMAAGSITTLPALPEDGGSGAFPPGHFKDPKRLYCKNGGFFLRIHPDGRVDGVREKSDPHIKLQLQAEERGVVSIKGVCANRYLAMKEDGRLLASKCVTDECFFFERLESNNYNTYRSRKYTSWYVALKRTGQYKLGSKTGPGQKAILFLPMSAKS
Sequence of Concanavalin-A (Canavalia ensiformis) (P02866 whole entry, looked up): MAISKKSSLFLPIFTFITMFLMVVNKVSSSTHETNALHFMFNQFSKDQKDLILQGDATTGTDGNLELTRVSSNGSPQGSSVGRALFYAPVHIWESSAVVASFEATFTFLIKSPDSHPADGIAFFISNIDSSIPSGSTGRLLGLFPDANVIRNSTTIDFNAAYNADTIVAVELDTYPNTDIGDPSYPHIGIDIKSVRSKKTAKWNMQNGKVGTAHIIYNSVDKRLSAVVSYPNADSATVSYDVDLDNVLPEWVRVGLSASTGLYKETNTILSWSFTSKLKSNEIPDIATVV
Sequence of Focal adhesion kinase 1 (Homo sapiens) (Q05397 whole entry, looked up): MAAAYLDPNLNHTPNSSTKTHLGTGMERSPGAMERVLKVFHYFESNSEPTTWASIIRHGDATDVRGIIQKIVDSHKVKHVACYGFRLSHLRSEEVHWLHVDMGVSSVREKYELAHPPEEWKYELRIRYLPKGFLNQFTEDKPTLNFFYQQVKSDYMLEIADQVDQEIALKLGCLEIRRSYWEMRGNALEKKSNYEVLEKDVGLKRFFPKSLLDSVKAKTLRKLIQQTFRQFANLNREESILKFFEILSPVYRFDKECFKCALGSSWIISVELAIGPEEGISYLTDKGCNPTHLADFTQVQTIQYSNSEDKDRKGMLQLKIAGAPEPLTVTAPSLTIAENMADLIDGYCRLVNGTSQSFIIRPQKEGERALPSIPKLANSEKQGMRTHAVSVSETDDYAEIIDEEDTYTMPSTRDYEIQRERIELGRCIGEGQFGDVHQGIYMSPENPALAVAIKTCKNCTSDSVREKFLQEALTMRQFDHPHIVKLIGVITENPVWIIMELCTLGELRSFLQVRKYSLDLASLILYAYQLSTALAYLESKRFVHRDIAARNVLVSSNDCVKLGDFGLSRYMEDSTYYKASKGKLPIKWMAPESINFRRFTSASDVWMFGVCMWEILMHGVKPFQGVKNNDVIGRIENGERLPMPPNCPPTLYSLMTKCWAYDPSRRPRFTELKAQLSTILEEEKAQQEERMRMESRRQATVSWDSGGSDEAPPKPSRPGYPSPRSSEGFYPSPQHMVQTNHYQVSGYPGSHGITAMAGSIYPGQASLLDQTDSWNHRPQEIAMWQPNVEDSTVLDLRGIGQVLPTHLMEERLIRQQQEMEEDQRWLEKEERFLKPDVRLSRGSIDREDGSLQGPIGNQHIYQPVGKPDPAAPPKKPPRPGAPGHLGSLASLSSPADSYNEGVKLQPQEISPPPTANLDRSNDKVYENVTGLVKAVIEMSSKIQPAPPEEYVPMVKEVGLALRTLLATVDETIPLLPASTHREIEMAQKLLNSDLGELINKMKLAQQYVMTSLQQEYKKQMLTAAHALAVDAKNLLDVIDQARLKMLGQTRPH

Regarding `O=C1C[C@@H](O)[C@@H](O)[C@@H]2[C@@H]3C(=O)N(c4ccc(F)cc4F)C(=O)[C@@H]3CC[C@H]12`, the composite z-score with Albumin (Bos taurus) was 0.422; in [2], 0.0257; in [3] it was -0.102; in [4] it was 0.104; in experiment [5], 0.517; in experiment [6], 0.0172. For the same molecule, the composite z-score in the experiment on Sam68 (KHDRBS1) stood at 0.495; in experiment [7], 0.571; in [8] it was 0.44; in experiment [9], 0.387; in experiment [10], 0.503; in experiment [11], 0.0336. Also, the composite z-score in experiment [12] was found to be 0.428; in experiment [13] it was 0.549; in [14], 0.401; in the experiment with Lefty1 it was 0.645; in [16], 0.304. In addition, in experiment [1], the composite Z-score is -0.0025 (inactive). For the same molecule, the z-score is -0.834 in [15] and -0.211 (inactive) in [17].

For `CC(=O)OC[C@H]1O[C@H](C#CCC2CCCCC2)C=C[C@@H]1OC(C)=O`, the composite z-score is 0.718 with Albumin (Bos taurus); -0.154 in experiment [2]; -0.0632 in experiment [3]; 0.494 in experiment [4]; 0.853 in [5]; 0.53 in experiment [6]. The composite z-score with Sam68 (KHDRBS1) is 0.953; in experiment [7], 0.32; in [8], 1.04; in experiment [9], 0.502; in [10], 0.916; in experiment [11] it was -0.146. Further, the composite z-score was found to be 0.672 in experiment [12]; 0.675 in experiment [13]; 0.339 in experiment [14]; 0.513 in the experiment on Lefty1; 0.371 in experiment [16]. For the same molecule, in experiment [1], the composite Z-score is -0.106 (inactive). Further, the z-score in experiment [15] was 0.587; in experiment [17] it was -2.68 (inactive).

As to `O=C1CCCC=C1C(O)COCc1ccccc1` (stereo not given), the composite z-score with Albumin (Bos taurus) was 0.411; in experiment [2], -0.154; in experiment [3], -0.157; in [4], -0.213; in experiment [5], 0.428; in experiment [6] it was 0.08. Further, the composite z-score was -1.01 with Sam68 (KHDRBS1); -0.137 in experiment [7]; 0.999 in [8]; 0.195 in experiment [9]; -1.33 in [10]; 0.0944 in experiment [11]. Moreover, the composite z-score is 0.772 in [12]; 0.124 in [13]; 0.236 in experiment [14]; 0.295 in the experiment with Lefty1; -0.0439 in experiment [16]. Further, the composite Z-score in experiment [1] was 0.16 (inactive). The figures for the z-score in experiment [15] and in experiment [17] were -0.68 and 0.345 (inactive), respectively.

Consider `CCCNC(=O)OC[C@H]1O[C@H](CCON=C[C@@H](NS(=O)(=O)c2ccc(C)cc2)[C@H](C)C=CCC(=O)OC)C=C[C@@H]1Oc1ccc(OC)cc1`, for which the composite z-score with Albumin (Bos taurus) is -0.413; in [2], 0.0961; in experiment [3], -0.0158; in [4], -0.437; in [5], -0.192; in [6], -0.0407. Further, the composite z-score in the experiment with Sam68 (KHDRBS1) was 0.0713; in experiment [7] it was 0.16; in [8], -1.46; in [9] it was -0.114; in experiment [10], 0.136; in [11] it was 0.459. Moreover, the composite z-score is 0.0865 in experiment [12]; -0.0546 in [13]; -0.102 in experiment [14]; 0.0275 in the experiment on Lefty1; 0.391 in experiment [16]. In experiment [1], the composite Z-score is -0.385 (inactive). The z-score was 0.188 in [15] and -0.21 (inactive) in [17].

Take `C#CCCCON=C1C[C@@H](O)[C@@H](O)[C@@H]2[C@@H]3C(=O)N([C@@H](C)c4ccccc4)C(=O)[C@@H]3CC[C@@H]12`: the composite z-score is 0.356 with Albumin (Bos taurus); 0.114 in [2]; -0.165 in experiment [3]; 0.717 in [4]; 0.0072 in experiment [5]; 0.0247 in [6]. For the same molecule, the composite z-score is -0.105 with Sam68 (KHDRBS1); -0.13 in experiment [7]; 0.123 in [8]; -0.559 in experiment [9]; -0.82 in experiment [10]; -0.0567 in experiment [11]. The composite z-score was -0.181 in experiment [12]; -0.326 in experiment [13]; -0.141 in [14]; -0.32 in the experiment with Lefty1; 0.0859 in experiment [16]. For the same molecule, the composite Z-score in experiment [1] was -0.51 (inactive). Besides, the z-score in [15] is -0.683; in [17], 0.993 (inactive).
